These sequences were tested against FLG (assay: pooled miR-30 sensor sort-seq; sequence = guide strand). Settings: shRNA.
Also: reference of the scale not given here.

Sequence | sensor-assay potency score (higher = more potent)
TTTCTTCTAATAGACTATCAGT | -0.739
TTTATCATGATGACTGTGCTTT | 0.582
TTTGTCTGCTTGCACTTCTGGA | -0.568

What follows are sequences tested against FLNC in the same assay as above. Settings: shRNA.

Sequence | sensor-assay potency score (higher = more potent)
TAGGAGACAGCATAGGTGCGAT | -0.825
TTGACGGTGAAGGTGTCGTTGT | -0.371
TTACAGGTGATCTCTGCCTTGG | -0.839
TTGGTGACAATAGTGAAGGTGG | 0.0613
TTGAGGTCACAGGTGCTGCCGA | -0.595
TTGAGGTGCTCATTGCACCAGC | -0.419
TTGTCAGCAAACTTGATGTTGA | -0.54
TTGTCTGTCACATAGGTGTCTG | -0.552
TAGGTGACTTTGCATGTCCCGT | -0.929
TTGAGGTTGAGGTCACAGGTGC | -0.307
TTGATGGTGATGGTGTACCGGC | -1.25
TTGATGTCCACCTTGCTTGGGC | 0.144
TGAGCCATCACCATTGTCCTGG | 0.0505
TTTGATTTTGCTGAGGTCCAGC | 0.0406
TTGACTGCAGTCCACTGTGAAG | -1.44
TTCAGTGACACGTCCGTGGAGG | -0.25
TAGGCTGACACCAAGCCTGGGT | -0.0141
TAGAGCTTCAGGTCTCCCTTGC | 0.291
TAGCTGACAGCACATGAGCCAT | -1.71
TTGTCGGTGATGTTGGGCCGTG | -1.35
TAGGACACAGTGTACGTGCCAT | -0.557
TGAACTCTGATGACACACCGGT | 0.0555
TTGAACTTGATGGAGACCTCAT | -0.144
TACTGCACTCGGTAGGTGCCGT | -0.627

These sequences were tested against FMNL2 in the same assay as above. Settings: shRNA.

Sequence | sensor-assay potency score (higher = more potent)
TTCCATGAGAGCTTGTTCCTGC | 0.908
TTCTGCAATTAACTCTTGCTGC | -0.158
TAATTCTGCAATTAACTCTTGC | -0.103
TTATATGCTTTCACAAACCGGA | -0.533
TTTCTCTAGCTCATGAATCTTT | -0.357
TACAATATTAATAAACTGCATA | -0.855
TAGACTGTCTTTGAATTGCTTC | 0.088
TTCTTCTTTTTCTTTGACCATT | -1.21
TTGAGTATTTGCATCTTTGTAG | 0.305
TTATCTTTAACTTGTCGTCTTC | 0.239
TAGCTTTACATATTTCATCAGC | -0.662
TTATAGAGACAGATGCTGCTAT | 0.344
